Assay results from the supplement of paper PMC6555819.

Each sequence was assayed on PPARg:RXRa 30nM:10nM, anti-RXR (NR concentration 30 nM, RXRa partner concentration 10 nM) (assay: PBM binding z-score (relative to random genomic background probes); higher = stronger binding; sequences stand for … in GC…GCGATTGACAGCGTAGAATGAAGG).
Outline: (§1)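 Regression normalization was applied to scanned fluorescence from custom Agilent 4×180K protein-binding microarrays. Before scanning, arrays were incubated 1 h with ligand-free nuclear receptor dimers, and binding was detected with antibodies against each partner (one per run). Binding z-scores use the random background probes as reference.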

Sequence	PBM binding z-score
AATACAGGGTCATCTTAGGCCAGAGTACGCACAG	2.46
TATCAAAGTTCAAAGGTAACGTAAGTATCCACAC	3.65
ATCGAAAGGTCCAAGGTGAGTATACCCACCCGAA	0.219
TACCCTAGGTCATTGGGCCAGTATAGTACGCATC	1.23
AGAATGGGGTTACCAAAGATCAGGGAAACGCTTG	1.72
AATACAGGGTGACTAGGCCAGAGTAGGTACGAAT	0.461
GTTACAGGGTCAAGGCCAGAGTACGCGTATTGAT	2.09
ATATGTAGGATAGCTGGGGTCATTCAGACTAGGC	1.01
TACCCTAGGTCATTCAGGGGCCAGTATAGAAAGC	0.859
CCTACTGGACCAAGGTCATTGATCAGTCAAAGCA	0.593
AGTCAAAGTTCATCTAGGTAACATAAGATATGCT	3.85
GCATATAGGTAATACAAGGTCAAAGTCCGATTGT	1.39
CGTCCAAGGTCAATGCTAGATCAGTGAAAGCATT	1.52
CCTACTGGGCCATTCAGAGGGCATTGATCATATG	-0.432
CCTACTGGGCCGTTCAGAGGTCATTGATCATATG	0.658
TGTCAATGTTCAAAGGTAACGTAAGTATCCACAC	1.61
ATATGTAGGTTATCGGGTCATACAGTTTGCGCAT	4.38
ATATGTAGGTTACCTGGGGTCATTCAGACTAGGC	3.84
TAGCCTAGGTCATTCAGGGGCCAGCATAGAAAGC	0.723
AGTCAAAGTTGAGGACGAGGTAACGTAAAGCACG	0.562

Sequence	PBM binding z-score
ACTTACGGCTCAACGAGGTTATAGCACGCGTATA	-0.186
CACACTAGGTCACAGAGGTCAAAGTCCGTGCGTA	5.64
TCTGCTAGGTCAACGTTGGTCAGCTAATCTGCTA	1.9
AGAATGAGGTTACTAAAGATCAGGGAAACGCTTG	0.706
TAGCCTAGGTCATTCAGGGGCAAGTATAGAAAGC	0.449
CCTTACGGGTCAAGGTTATAGCCCGGGTGGTACG	1.37
CCTTACGGGTTACTCCAGGTTATAGCATCGGAGT	-0.136
TCTTGTAGATCGATAGAGGTTAAGAAAGTGCGCT	2.48
CCTTACGGGTCACTCCAGGTCATAGCATCGGAGT	1.86
ATATGTAGGTTAGCTGAGGTCATTCAGACTAGGC	2.35
TAGCCTAGTTCATGCGGGCCAGTATAGTGTCGGC	-0.651
CAAAATAGGTCACCGGAAGGTCAAAGTCCGCATG	6.2
ATCGAAAGGTCGACCAGGTGAGTATACACCGTTT	1.16
GCTGCTAGGTCAACTGATGGTCATCTAAAGCTCG	0.892
CCTACTGGGCCAAAGGTGATTGATTCCAATGCTC	7.6
CAAACTAGGTCACAGTGGTCAAAGTCCGTGCGTA	5.52
ATATGTAGTTTATCGGGTCATTCAGTTTGCGCAT	0.761
CAAACTAGGTCACAAAAGGTCAAAGTCGAATGAC	6.97
TCTAGTTGGTCTAAGGTCACACACTCGAAATGCG	5.71
AATACAAGGTCATCGTAGGCCAGAGTACGCACAG	2.73

Each sequence was assayed on PPARg:RXRa 90nM:30nM, anti-RXR (NR concentration 90 nM, RXRa partner concentration 30 nM) in the same assay as above.
Outline: as §1

Sequence	PBM binding z-score
AATACAGGGTCATCTTAGGCCAGAGTACGCACAG	4.59
TATCAAAGTTCAAAGGTAACGTAAGTATCCACAC	5.24
ATCGAAAGGTCCAAGGTGAGTATACCCACCCGAA	0.627
TACCCTAGGTCATTGGGCCAGTATAGTACGCATC	2.96
AGAATGGGGTTACCAAAGATCAGGGAAACGCTTG	3.47
AATACAGGGTGACTAGGCCAGAGTAGGTACGAAT	1.08
GTTACAGGGTCAAGGCCAGAGTACGCGTATTGAT	4.49
ATATGTAGGATAGCTGGGGTCATTCAGACTAGGC	2.38
TACCCTAGGTCATTCAGGGGCCAGTATAGAAAGC	2.15
CCTACTGGACCAAGGTCATTGATCAGTCAAAGCA	1.95
AGTCAAAGTTCATCTAGGTAACATAAGATATGCT	5.76
GCATATAGGTAATACAAGGTCAAAGTCCGATTGT	2.9
CGTCCAAGGTCAATGCTAGATCAGTGAAAGCATT	2.91
CCTACTGGGCCATTCAGAGGGCATTGATCATATG	-0.127
CCTACTGGGCCGTTCAGAGGTCATTGATCATATG	1.67
TGTCAATGTTCAAAGGTAACGTAAGTATCCACAC	3.32
ATATGTAGGTTATCGGGTCATACAGTTTGCGCAT	5.61
ATATGTAGGTTACCTGGGGTCATTCAGACTAGGC	5.9
TAGCCTAGGTCATTCAGGGGCCAGCATAGAAAGC	1.28
AGTCAAAGTTGAGGACGAGGTAACGTAAAGCACG	0.984

Sequence	PBM binding z-score
ACTTACGGCTCAACGAGGTTATAGCACGCGTATA	-0.0465
CACACTAGGTCACAGAGGTCAAAGTCCGTGCGTA	7.43
TCTGCTAGGTCAACGTTGGTCAGCTAATCTGCTA	2.71
AGAATGAGGTTACTAAAGATCAGGGAAACGCTTG	1.07
TAGCCTAGGTCATTCAGGGGCAAGTATAGAAAGC	1.87
CCTTACGGGTCAAGGTTATAGCCCGGGTGGTACG	3.74
CCTTACGGGTTACTCCAGGTTATAGCATCGGAGT	0.413
TCTTGTAGATCGATAGAGGTTAAGAAAGTGCGCT	1.93
CCTTACGGGTCACTCCAGGTCATAGCATCGGAGT	3.2
ATATGTAGGTTAGCTGAGGTCATTCAGACTAGGC	4.11
TAGCCTAGTTCATGCGGGCCAGTATAGTGTCGGC	-0.319
CAAAATAGGTCACCGGAAGGTCAAAGTCCGCATG	7.69
ATCGAAAGGTCGACCAGGTGAGTATACACCGTTT	2.44
GCTGCTAGGTCAACTGATGGTCATCTAAAGCTCG	2.34
CCTACTGGGCCAAAGGTGATTGATTCCAATGCTC	8.66
CAAACTAGGTCACAGTGGTCAAAGTCCGTGCGTA	7.04
ATATGTAGTTTATCGGGTCATTCAGTTTGCGCAT	1.64
CAAACTAGGTCACAAAAGGTCAAAGTCGAATGAC	8.43
TCTAGTTGGTCTAAGGTCACACACTCGAAATGCG	6.57
AATACAAGGTCATCGTAGGCCAGAGTACGCACAG	5.04
